The values that follow come from PubChem BioAssay.

For test [1], the target named is Tumor necrosis factor receptor superfamily member 10B (Homo sapiens) (UniProt O14763). Description: viability loss of caspase-8 NB7 cells with TRAIL – with/without TRAIL, luminescence panel, confirmation (AID 651596). Particulars: NB7 neuroblastoma + caspase-8, TRAIL sensitization, NB7 Caspase-8, with TRAIL, mean of runs, at 10 µM, stronger effect = higher value.
Assay in test [2]: as above
As to conditions: NB7 neuroblastoma + caspase-8, without TRAIL, NB7 Caspase-8, without TRAIL, mean of runs, at 10 µM.

Test [3] addresses Tumor necrosis factor receptor superfamily member 10B (Homo sapiens) (UniProt O14763). Description: compound enhancement of TRAIL-induced cell killing – NB7 cells plus caspase-8, luminescence, panel, dose response (AID 652002). As to conditions: NB7 neuroblastoma +caspase-8, TRAIL sensitization, luminescence viability, NB7+Caspase-8, with TRAIL, run 1; at 12.5 µM (top of the series).

Test [4] shares this target. The description is as above. Particulars: NB7 neuroblastoma +caspase-8, TRAIL sensitization, luminescence viability, NB7+Caspase-8, with TRAIL, run 2; at 12.5 µM (top of the series).
Assay in test [5]: as above
As to conditions: NB7 neuroblastoma +caspase-8, no TRAIL, compound-alone cytotoxicity counter-screen, luminescence viability, NB7+Caspase-8, run 1; at 12.5 µM (top of the series) unless noted. (The purpose of a counterscreen is to sort out artefacts and off-target activity.)

Assay in test [6]: as above
Particulars: NB7 neuroblastoma +caspase-8, no TRAIL, compound-alone cytotoxicity counter-screen, luminescence viability, NB7+Caspase-8, run 2; at 12.5 µM (top of the series) unless noted.

Tumor necrosis factor receptor superfamily member 10B (Homo sapiens), sequence (O14763 whole entry, looked up): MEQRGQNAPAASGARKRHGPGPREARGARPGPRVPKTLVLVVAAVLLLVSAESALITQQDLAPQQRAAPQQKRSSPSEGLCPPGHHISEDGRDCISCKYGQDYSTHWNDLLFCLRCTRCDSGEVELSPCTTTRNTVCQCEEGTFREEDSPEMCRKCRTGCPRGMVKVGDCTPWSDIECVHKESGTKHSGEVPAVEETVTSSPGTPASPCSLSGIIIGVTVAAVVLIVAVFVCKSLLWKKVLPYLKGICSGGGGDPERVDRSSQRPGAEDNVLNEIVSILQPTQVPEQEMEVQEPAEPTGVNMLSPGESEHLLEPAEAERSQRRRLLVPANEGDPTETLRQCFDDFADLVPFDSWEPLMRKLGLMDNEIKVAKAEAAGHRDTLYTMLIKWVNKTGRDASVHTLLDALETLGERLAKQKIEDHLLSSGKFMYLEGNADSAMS

As to `COc1cccc(N/C=C/C(=O)c2ccc(Cl)cc2)c1`, the results for the activity in test [1] and in test [2] were 58% and 50%, respectively. The activity, % sensitization in test [3] is 32%; in test [4], 38.3%; in test [5], 28.1%; in test [6], 40.5%.

For the compound `Cc1cccc(CS(=O)(=O)c2ncc(Cl)c(C(=O)Nc3nnc(C(C)C)s3)n2)c1`, the activity in test [1] was found to be 93.5%; in test [2], 86.1%.

As to `COc1ccc(-c2nn(-c3ccccc3)cc2/C=N/NC(=O)c2ccc(Br)o2)cc1`, the activity in test [1] came to 79.5%; in test [2], 32.3%.

With `Nc1c(N(CCC2=CCCCC2)C(=O)COc2ccc(F)cc2Cl)c(=O)[nH]c(=O)n1Cc1ccccc1`, the activity in test [1] was found to be 88.3%; in test [2] it was 79.4%.

For `Cc1cc(NC(=O)c2ccc3c(c2)OCO3)no1`, the activity in test [1] was determined as 46.2%; in test [2] it was 48.3%.

`CC(=O)c1c(C)[nH]c(C(=O)Nc2ccc(C)cn2)c1C`: the activity stood at 75.9% in test [1] and 77.6% in test [2].

Regarding `O=C(CSc1nnc(NC(=O)c2ccc(F)cc2)s1)NCc1ccco1`, the activity in test [1] worked out at 64.4%; in test [2], 62.4%.

For `COc1ccc(C2CC(c3cccs3)=NN2C(=O)CCl)cc1OC` (configuration not stated), the activity in test [1] and in test [2] was 98.7% throughout.

On to `Cc1ccc(N=C/C(C(=O)C(F)(F)F)=C(\O)c2cccs2)cc1`, for which the activity in test [1] was found to be 56.1%; in test [2] it was 53.8%. Also, the activity, % sensitization was 83.3% in test [3], 63.5% in test [4], -0.893% in test [5] and 77.5% in test [6].

With `COc1ccc(C=C2OC(=O)C(C(C)=O)=C2O)cc1`, the activity in test [1] was 90.4%; in test [2], 89%.

For the compound `CN(C(=O)c1ccco1)c1nc2c(s1)CCCC2`, the activity in test [1] is 58.4%; in test [2] it was 60.5%.

For `O=C(NNC(=O)c1cc(OCC(F)(F)F)ccc1OCC(F)(F)F)c1ccc(Cl)c(Cl)c1`, the activity amounted to 63.5% in test [1] and 50.9% in test [2]. Moreover, the activity, % sensitization in test [3] was -9.65%; in test [4], 2.58%; in test [5] it was -2.88%; in test [6], 0.592%.

For `CCOc1ccc(-c2cc(C(=O)N3CCC(C)CC3)c3ccccc3n2)cc1`, the activity in test [1] was determined as 53.4%; in test [2], 47.2%. Moreover, the activity, % sensitization in test [3] was 23.7%; in test [4], 31.6%; in test [5] it was -3.22%; in test [6], -9.62%.
